Compound activity: PubChem, National Center for Advancing Translational Sciences (NCATS)
LDHA inh = blocks human lactate dehydrogenase A; activity change, % (values are at about 110 or 230 µM); purified LDHA, NADH/diaphorase-resazurin fluorescence; stronger effect = lower value; AID 1347041; actives 0.15% (n = 480,000); P00338; in the data active = activity change below about -30%; inconclusive = mostly about -25% to -30%
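Remaining NADH was detected by diaphorase (0.133 mg/mL) converting 37 µM resazurin to fluorescent resorufin, read at 0 and 20 minutes. The preceding 5-minute room-temperature reaction used 2 nM LDHA, 0.2 mM sodium pyruvate and 0.06 mM NADH at pH 7.4.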
VP16 counter = Gal4-VP16 reporter inhibition counter-screen | Drosophila S2 Gal4-VP16 UAS-luciferase, luminescence, 20 h | Potency, µM (titrated, usually from 53.6 µM), actives largely listed as inhibitors | actives 3.5% (n = 310,000) | AID 2546;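 note: Gal4-VP16 expression switched on by copper sulfate through the metallothionein promoter; nearly all actives have a fitted effect of over 50% in size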
TDP1 cell noCPT = qHTS for Inhibitors of human tyrosyl-DNA phosphodiesterase 1 (TDP1): qHTS in cells in absence of CPT; AID 686978, 2013; Potency, µM (titrated, usually from 46.2 µM), usual class: inhibitors; actives 15% (n = 420,000); DT40 Tdp1-/- hTDP1 cells, no CPT, ATP luminescence, 48 h; note: nearly all actives have a fitted effect of over 55% in size
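Readout: luminescence from CellTiter-Glo after 30 min in the dark at RT. Cells: DT40 Tdp1-/- with stable hTDP1, 400/well. Exposure: compounds alone, ≥48 hr, 37 °C.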
DT40 TDP1 CPT = growth inhibition of DT40 Tdp1-/-;hTDP1 cells with camptothecin (screen for TDP1 inhibitors); chicken DT40 Tdp1-/-;hTDP1 cells + 20 nM CPT, ATP luminescence, 48 h; AID 686979; Potency, µM (titrated, usually from 46.2 µM), usual class: inhibitors; actives 12% (n = 420,000); note: nearly all actives have a fitted effect of over 55% in size
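Chicken DT40 Tdp1-/- cells complemented with human TDP1, 400 cells/well, exposed to compounds plus 20 nM camptothecin for at least 48 h at 37 C; viability read as ATP content by CellTiter-Glo luminescence.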
IL1B secr inh = inflammasome signaling inhibition, IL-1 beta readout | THP-1 LPS/ATP IL-1B secretion, AlphaLISA, 16 h; stronger effect = lower value | activity change, % at 57.5 µM | actives 4.7% (n = 360,000); in the data active = activity change below about -50%; inconclusive = mostly about -30% to -49%
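THP-1 cells pretreated 1 hr with compounds (up to 57.5 uM final), then stimulated with LPS (250 ng/mL final) plus ATP (1.25 mM final); secreted IL-1B measured by AlphaLISA after 16 hr, decreased signal indicating inhibition.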
RORg inh = ROR gamma (mouse) transcription inhibition. Drosophila S2 Gal4-RORgamma UAS-luciferase reporter, 20 h. Potency, µM (highest dose often 53.6 µM), usual class: inhibitors. actives 5.4% (n = 310,000). AID 2551; note: nearly all actives have a fitted effect of over 60% in size
Target sequence (P51450 whole entry, looked up, the tested form may be a part): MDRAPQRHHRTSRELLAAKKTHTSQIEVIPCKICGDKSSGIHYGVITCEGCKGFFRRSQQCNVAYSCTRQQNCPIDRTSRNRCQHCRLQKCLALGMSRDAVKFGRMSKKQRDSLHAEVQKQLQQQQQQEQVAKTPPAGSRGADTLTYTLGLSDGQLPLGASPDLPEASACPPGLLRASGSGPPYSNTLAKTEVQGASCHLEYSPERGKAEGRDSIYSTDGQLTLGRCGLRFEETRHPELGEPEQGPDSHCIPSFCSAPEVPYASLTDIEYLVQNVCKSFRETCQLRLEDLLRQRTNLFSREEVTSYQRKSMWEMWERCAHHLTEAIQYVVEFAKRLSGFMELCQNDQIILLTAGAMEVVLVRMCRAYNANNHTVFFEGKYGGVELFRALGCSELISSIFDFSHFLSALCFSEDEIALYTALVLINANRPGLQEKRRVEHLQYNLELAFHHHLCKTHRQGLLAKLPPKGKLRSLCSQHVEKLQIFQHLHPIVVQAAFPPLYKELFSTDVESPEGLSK
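Luciferase reporter read in Schneider cells carrying Gal4-RORγ (mouse) and UAS-Photinus luciferase; cells given compound 1 h before 700 uM copper sulfate induction, then incubated 20 h at ambient temperature.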
Numbers stand for hits; 0 = inactive; ? = inconclusive; - = not tested or not shown; ! = a repeat was not active; [ ] = dose if it differs, or a comment. In the library only some 18% were active in any assay of this set; here they are far more common. Unless noted, calls come from the whole dose curve; as a rule, active = well fitted curve in the direction sought with a large enough effect; inconclusive = small, poorly fitted or top-dose-only effect, or another doubt; inactive = no such curve, though single readings can be large; an effect the other way counts as inactive or inconclusive.

SMILES	LDHA inh	VP16 counter	TDP1 cell noCPT	DT40 TDP1 CPT	IL1B secr inh	RORg inh
COc1ccc(CNCCc2c[nH]c3ccccc23)c(OC)c1	0	-	-	-	-	-
CC(C)CCOc1ccc(CCN)cc1	0	-	-	-	-	-
CCC(=Nc1ccc2c(c1)CCC2)c1c(O)n(C2CCCCC2)c(=O)[nH]c1=O	0	0	18.4µM	29.1µM	0	?
CCCc1cc2c(n1CCO)C(C)C1CN(C(=O)c3ccccc3)C(C)(C(=O)OC)C21 (stereo unspecified)	-	0	-	-	-	0
O=C1NC(=O)N(c2ccccc2)C(=O)/C1=C/c1ccoc1	0	0	0	?	0	0
O=C1NC(=O)N(c2cccc(Cl)c2)C(=O)/C1=C\c1ccc(Sc2nc3ccccc3[nH]2)o1	0	0	?	?	0	0
COc1ccc(NC(=O)CSc2oc(-c3cccs3)nc2S(=O)(=O)c2ccccc2)c(OC)c1	0	-	23µM	21µM	-	-
COc1cc(CNCCc2ccc3c(c2)OCO3)ccc1O	0	0	0	0	0	0
COc1ccc(C(c2nnnn2-c2ccc3c(c2)OCCO3)N2CCC(n3c(=O)[nH]c4ccccc43)CC2)cc1 (stereo unspecified)	0	-	16.4µM	?	?	-
COC(=O)C1=C(c2cc3ccccc3o2)C[C@@H]2CC[C@H]1N2C(=O)N1CCCCC1	0	-	2.31µM	4.61µM	0	-
CC(=O)NCCc1c[nH]c2ccccc12	0	0	?	0	0	0
CCCCn1c(N)c(C(=O)OCC2CCCO2)c2nc3ccccc3nc21 (stereo unspecified)	0	0	18µM	18µM	0	0
C=CCn1c(O)c(/C=C2/C=CC=N2)c(=O)[nH]c1=O	0	0	?	?	0	0
COc1cc(/C=C(/C)[N+](=O)[O-])ccc1OCc1ccccc1Cl	0	?	2.9µM	3.3µM	-99	4µM
c1cc2c(c(NC3=NCCN3)c1)CCCC2	-	0	?	?	-	0[10 µM]
O=C(Nc1cccc(F)c1)N1CCC2(CC1)CCN(C(=O)Oc1ccccc1)CC2	-	?	23.1µM	?	-	0
COC(=O)C1=C(c2ccccc2)C[C@@H]2CC[C@H]1N2C(=O)N1CCCC1	0	-	16.4µM	?	0	-
COc1cccc(CN2CCN(C(=O)COc3ccc4ccccc4c3)CC2)c1	0	0	?	?	0	0
CC(=O)[C@@]1(O)CC[C@H]2[C@@H]3C[C@H](C)C4=CC(=O)CC[C@]4(C)[C@H]3CC[C@@]21C	0	0	29µM	?	?	0
CC(C)NC1CCC(C(C)(C)C)CC1 (stereo unspecified)	0	-	-	-	-	-
C[C@H]1CO1	-	0	-	-	-	0
COc1ccc(CNCCc2ccccc2F)c(OC)c1C	0	0	23.1µM	14.6µM	-65.0	0
Cc1ccc(Cn2cccc(C(=O)Nc3nnc(C)s3)c2=O)cc1	0	-	0	0	-	-
CCCCn1c(NC(=O)c2ccco2)c(C(=O)OCC)c2nc3ccccc3nc21	0	0	4.6µM	9.2µM	?	?
COC1C(C)OC(OC2CC(C)(O)Cc3cc4c(c(O)c32)C(=O)c2c(O)cc3c(c2C4=O)OC2OC3(C)C(O)C(N(C)C)C2O)C(OC)C1(C)OC (stereo unspecified)	0	-	0.116µM	0.082µM	-99.2	-
SMILES	LDHA inh	VP16 counter	TDP1 cell noCPT	DT40 TDP1 CPT	IL1B secr inh	RORg inh
COc1ccc(-[n+]2c(-c3ccccc3)cc(-c3ccccc3)cc2-c2ccccc2)cc1	0	-	0.259µM	0.411µM	-76.3	-
CCOC(=O)C(NC(=O)CCl)(Nc1ccc(C(O)(C(=O)OCC)C(F)(F)F)cc1)C(F)(F)F (stereo unspecified)	0	0	?	?	-89	0
COC(=O)C1=C(c2ccc(F)cc2OCc2ccccc2)C[C@@H]2CC[C@H]1N2C(=O)NCc1cccc(C(F)(F)F)c1	0	-	18µM	?	-59	-
COc1cccc(C(=O)C2CCCN(Cc3ccc4nsnc4c3)C2)c1 (stereo unspecified)	0	0	?	?	0	0
CC(C)[C@@H]1CN[C@H](C(=O)O)[C@@H]1CC(=O)O	-	0	0	0	-	0
CCOC(=O)C1=C(N)Oc2c(c(=O)oc3ccccc23)C12C(=O)Nc1ccc(Cl)cc12 (stereo unspecified)	0	-	-	-	-	-
CC(=O)OC1N=C(c2ccccc2Cl)c2cc(Br)ccc2NC1=O (stereo unspecified)	0	0	?	?	-71	0
O=C(Cl)c1ccccc1F	-	0	-	-	-	0
CCN(C1CCCCC1)S(=O)(=O)c1ccc(S(=O)(=O)N(CC(=O)Nc2ccccc2)C2CC2)cc1	0	0	?	?	0	0
CC[C@@]1(C(=O)OC)N[C@H](CN(C)C(=O)Nc2ccc(C(F)(F)F)cc2)[C@@H]2C(=O)N(Cc3ccccc3)C(=O)[C@@H]21	0	-	?	?	0	-
COc1cccc(C(c2nnnn2-c2c(C)cccc2C)N2CCC(n3c(=O)[nH]c4ccccc43)CC2)c1OC (stereo unspecified)	0	-	5.8µM	5.8µM	-84	-
O=C(Nc1cccc(C(F)(F)F)c1)C1CCCN1S(=O)(=O)c1cccc2nsnc12 (stereo unspecified)	0	-	?	18.4µM	-	-
Fc1ccc(N2CCN(c3ncnc4c3nc3n4CCCCC3)CC2)cc1	0	-	18.4µM	0	-	-
O=C(Oc1ccccc1)c1cccc(COC(=O)c2cnccn2)c1	0	?	0	0	0	0
COc1ccc2c(c1)CC1(CN2C)C(=O)NC(=O)N(CCc2ccccc2)C1=O (stereo unspecified)	0	0	5.8µM	?	0	0
Oc1ccc2c3c1O[C@H]1[C@@H](O)C=C[C@H]4[C@H](C2)NCC[C@@]341	-	-	0	0	-	-
COC(=O)C1=C(c2ccc(F)cc2OCc2ccccc2)C[C@@H]2CC[C@H]1N2C(=O)NCCOc1ccccc1Cl	0	-	16µM	21µM	0	-
COC(=O)[C@@]1(Cc2ccccc2)[C@H]2c3cc(C(=O)N(C)C)[nH]c3C[C@H]2CN1C(=O)c1ccccc1	-	0	-	-	-	0
COc1cc2c(cc1O)[C@H]1Cc3ccc(OC)c(O)c3CN1CC2	-	0	-	-	-	?
CC(C)CCn1c(N)c(C(=O)OCC2CCCO2)c2nc3ccccc3nc21 (stereo unspecified)	0	0	?	?	0	0
CC(C)=CCCC1(C)C=Cc2c(O)c3c(c(CC=C(C)C)c2O1)OC12C(=CC4CC1C(C)(C)OC2(C/C=C(/C)C(=O)O)C4O)C3=O (stereo unspecified)	-	2.24µM	3.66µM	4.61µM	-	2.82µM
CC[C@@H](C(=O)O)[C@@H]1O[C@@H]([C@@H](C)[C@H](O)[C@H](C)C(=O)[C@H](CC)[C@H]2O[C@]3(C=C[C@@H](O)[C@]4(CC[C@@](C)([C@H]5CC[C@](O)(CC)[C@H](C)O5)O4)O3)[C@H](C)C[C@@H]2C)[C@@H](C)C[C@@H]1C	-	-	0.27µM	0.47µM	-	-
C=CCOc1ccc(CNCCc2ccc(OC)cc2)cc1	0	-	-	-	-	-
